gsp agonist – agonists of gsp mutant (McCune-Albright syndrome); gsp mutant cells, cAMP HTRF, 30 min; Potency, µM (highest dose often 76.9 µM), inactives show at the top dose activation (cAMP increase), hits mostly activators; 340,000 tested, 0.13% active; AID 624287; active = well fitted activation curve with a large enough effect; inconclusive = small, poorly fitted or top-dose-only effect, or another doubt; inactive = no such curve, though single readings can be large or run the other way; cell line not stated here;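 note: phosphodiesterase inhibitor Ro 20-1724 added with compounds to block cAMP breakdown; potency is the fitted concentration of half-maximal effect; nearly all actives have a fitted effect of over 60% in size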
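Cells in DMEM/10% FBS with G418 were pretreated with compounds in DMSO plus […] (300 uM stock) for 30 min at 37C. cAMP was measured by HTRF (cAMP-d2 plus anti-cAMP antibody-K) after 30 min at room temperature.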
BRCA1 expr up – activators of BRCA1 expression | MCF7-BRCA1-FFLuc reporter, luminescence, 48 h; response scale: scaled: vehicle 0%, 10 µM genistein 100% | Potency, µM (series often up to 46.1 µM), for the others: at the top dose activation, usual class: activators | 380,000 tested, 1.1% active | AID 624202; note: potency is the fitted concentration of half-maximal effect; nearly all actives have a fitted effect of over 80% in size
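MCF7-BRCA1-FFLuc cells, 2000/well in phenol-red-free MEM, attached 2 h then treated 48 h at 37 C. Luciferase luminescence read 15 min after reagent; normalized to genistein maximum activation (10microM) and DMSO, concentration-response fitted.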
mIDH1 inhibitor – human IDH1 R132H inhibition; IDH1-R132H enzyme, NADPH consumption, diaphorase/resazurin fluorescence; O75874; Potency, µM (highest dose often 76.6 µM), inactives show at the highest dose activity change, negative = inhibition, actives largely listed as inhibitors; 390,000 tested, 0.093% active; AID 602179; note: potency is the fitted concentration of half-maximal effect; % is set by controls: 0 for no effect and ±100 for the full control effect; nearly all actives have a fitted effect of over 65% in size
Target sequence (O75874 whole entry R132H, stated change not applied): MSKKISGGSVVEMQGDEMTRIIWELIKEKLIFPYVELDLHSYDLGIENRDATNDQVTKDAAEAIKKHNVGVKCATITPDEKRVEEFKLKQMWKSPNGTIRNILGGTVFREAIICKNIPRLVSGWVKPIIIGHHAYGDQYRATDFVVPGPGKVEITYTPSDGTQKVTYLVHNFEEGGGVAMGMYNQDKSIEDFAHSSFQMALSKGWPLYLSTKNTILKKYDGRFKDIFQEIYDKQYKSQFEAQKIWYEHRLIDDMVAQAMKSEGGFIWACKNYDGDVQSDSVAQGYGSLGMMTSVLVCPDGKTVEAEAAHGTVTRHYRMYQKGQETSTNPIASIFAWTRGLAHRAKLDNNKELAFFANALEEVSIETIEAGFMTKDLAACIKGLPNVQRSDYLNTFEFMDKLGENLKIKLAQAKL
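IDH1-R132H (0.5 ug/mL dispensed) in pH 7.5 Tris buffer was preincubated 30 min with compound, then given a substrate mix of 0.016 mM NADPH and 2 mM alpha-KG for 80 min at room temperature; remaining NADPH was read by diaphorase/resazurin fluorescence.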
IL2 activator – IL-2 activation; IL-2 activation reporter assay, cell-based qHTS; stimulated with anti-CD3/CD4/CD28 beads; in transgenic mouse T cells; activation, % (series mostly up to about 46 µM); 360,000 tested, 0.065% active; in the data active = activation above about 50%; inconclusive = mostly about 30% to 49%; note: 0% is about no effect
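Quantitative HTS in unstimulated transgenic mouse T cells, with memory T cells as non-tolerant control and PMA/ionomycin as tolerance-bypass control. Compound pretreatment lasted 60 minutes before 18 h bead stimulation; EGFP/DsRed fluorescence read.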
gsp antagonist – antagonizes gsp, the McCune-Albright syndrome mutation; gsp-mutant cells, cAMP HTRF, 30 min; Potency, µM (series often up to 76.9 µM), inactives show at the highest dose activity change, negative = inhibition, hits mostly inhibitors; 340,000 tested, 0.4% active; AID 624288; calls by dose curve; cell line not stated here;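 note: intracellular cAMP measured with PDE inhibitor Ro 20-1724 present during compound exposure; potency is the fitted concentration of half-maximal effect; % is set by controls: 0 for no effect and ±100 for the full control effect; nearly all actives have a fitted effect of over 65% in size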
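Measurement of cellular cAMP by homogeneous time-resolved fluorescence following a 30 min compound exposure at 37C. The PDE inhibitor […] was present throughout; the assay buffer was DPBS with 0.05% BSA and 0.005% Tween 20.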
Active calls of the source: *; [ ] = remark or other dose. The list is not random: actives were taken first. Their share in the collection is about 1.5%. Unless noted, calls come from the whole dose curve; as a rule, active = well fitted curve in the direction sought with a large enough effect; inconclusive = small, poorly fitted or top-dose-only effect, or another doubt; inactive = no such curve, though single readings can be large; an effect the other way counts as inactive or inconclusive.

Screening Cc1ccc(NC(=O)c2nnn(-c3ccc4c(c3)OCCO4)c2N)cc1 returned gsp agonist 3%[15.4 µM], BRCA1 expr up 5.6µM*, mIDH1 inhibitor 8% and IL2 activator 1.
`O=C(NCc1ccco1)c1cc(-c2ccc(Cl)cc2)on1` gave gsp agonist -2%, BRCA1 expr up 35%, mIDH1 inhibitor 7%, IL2 activator -3 and gsp antagonist 13%.
COc1cc2nc(N3CCCN(C)CC3)nc(N)c2cc1OC was read as BRCA1 expr up 3%.
For O=C(Nc1ccc(Cl)c(Cl)c1)c1ccccc1 the results were BRCA1 expr up 31%, mIDH1 inhibitor 14%, IL2 activator -1 and gsp antagonist 11µM*.
For O=C(CSc1nnc2ccccn12)Nc1cccc(-c2nc3ccccc3s2)c1 the results were gsp agonist 9%, BRCA1 expr up 5µM*, mIDH1 inhibitor 4%, IL2 activator 0 and gsp antagonist -19%.
`COc1ccccc1CCN1CCCC(CN(C)C(=O)CCC(N)=O)C1` (configuration not stated) gave gsp agonist 6%, BRCA1 expr up 12%, mIDH1 inhibitor -6%, IL2 activator 1 and gsp antagonist 8%.
For OC[C@@H]1CN(Cc2ccc(Cl)cc2)C[C@H](n2cnc3c(N4CCN(c5ccccc5)CC4)ncnc32)O1 the results were BRCA1 expr up -53% and IL2 activator 0.
COc1ccc(NC(=O)c2ccc(COc3ccccc3)o2)cc1 was read as gsp agonist 16%, BRCA1 expr up 42%, mIDH1 inhibitor 0%, IL2 activator 1 and gsp antagonist -8%.
Screening O=c1ccc(-c2ccccc2)nn1Cc1c(F)cccc1Cl returned BRCA1 expr up 8% and mIDH1 inhibitor 9%.
Screening COc1cc2ccccc2cc1C(=O)OCC(=O)Nc1ccc(Br)cc1 returned BRCA1 expr up 8%.
`CCOC(=O)c1ccc(Nc2ncnc3nc[nH]c23)cc1` gave gsp agonist -28%, BRCA1 expr up 6.3µM*, mIDH1 inhibitor 9%, IL2 activator -1 and gsp antagonist 1%.
CC(C)N1C(=O)NC2NC(=O)N(C(C)C)C21 (configuration not stated) was read as BRCA1 expr up 4% and IL2 activator 0.
`COc1ccc(Cc2nc3ccc(C(=O)N(C)Cc4nccn4C)cc3o2)cc1` gave gsp agonist inconclusive, BRCA1 expr up 6%, mIDH1 inhibitor 13% and IL2 activator -1.
Screening COc1cc(OC)c(NC(=O)c2c(N3CCCC3=O)c3cc(C)ccc3n2C)cc1Cl returned mIDH1 inhibitor -8%.
For O=C(O)c1ccc(NC(=S)NC(=O)c2ccc(-c3ccccc3)cc2)cc1 the results were gsp agonist -23%, BRCA1 expr up 69%, mIDH1 inhibitor 18%, IL2 activator 0 and gsp antagonist 20µM*.
For O=C1C(=O)N(c2nccs2)C(c2ccccc2F)/C1=C(\O)c1ccc2c(c1)OCCO2 (configuration not stated) the results were gsp agonist inconclusive, BRCA1 expr up -17%, mIDH1 inhibitor 5%, IL2 activator 0 and gsp antagonist -4%.
Screening Cc1cc(C)cc(C(=O)Nc2nc3ccccc3[nH]2)c1 returned gsp agonist 13%, BRCA1 expr up 7.9µM*, mIDH1 inhibitor -1%, IL2 activator -1 and gsp antagonist -5%.
`O=C(CC1CCCC1)Nc1ccc2c(c1)CCC2` gave gsp agonist -6%, BRCA1 expr up 10µM*, mIDH1 inhibitor 2%, IL2 activator -3 and gsp antagonist 0%.
COc1ccc(CNC(=O)c2cc3c(=O)n4cccc(C)c4nc3n(CC3CCCO3)c2=N)cc1 (configuration not stated) was read as gsp agonist 2.2µM*, BRCA1 expr up -1%, mIDH1 inhibitor 0%, IL2 activator 2 and gsp antagonist 5%.
`CN1CCN(c2ccccc2NC(=O)c2ccc(OCc3ccccc3)cc2)CC1` gave gsp agonist 3%, BRCA1 expr up -47%, mIDH1 inhibitor 4%, IL2 activator -1 and gsp antagonist 11%.
Screening O=[N+]([O-])c1ccc(/C=C/c2cc(Cl)nc3ccccc23)cc1 returned BRCA1 expr up -32%.
CC(Sc1nnc(-c2ccccc2)n1C)C(=O)NCc1ccco1 (configuration not stated) was read as BRCA1 expr up 1%.
`O=[N+]([O-])c1c(Nc2ccc(O)cc2)cc(Cl)c2nonc12` gave gsp agonist -25%, BRCA1 expr up -93%, mIDH1 inhibitor -18%, IL2 activator -4 and gsp antagonist 7.9µM*.
`COc1ccc(C2(CNC(=O)C(=O)Nc3ccc(C)c(Cl)c3)CCCC2)cc1OC` gave mIDH1 inhibitor 1%.
Screening O=C(Oc1ccc(-c2cnc3ccccc3n2)cc1)c1cccc([N+](=O)[O-])c1 returned gsp agonist 5%, BRCA1 expr up 3.2µM*, mIDH1 inhibitor -3%, IL2 activator 0 and gsp antagonist 4%.
Screening CCOc1ccc(NC(=O)/C(C#N)=C/c2ccc(N3CCCC3)c(C)c2)cc1 returned gsp agonist -16%, BRCA1 expr up -4%, mIDH1 inhibitor 2%, IL2 activator 270* and gsp antagonist -11%.
`Fc1ccc(-c2nnc(-c3ccc(Cl)cc3)o2)cc1` gave gsp agonist 14%, BRCA1 expr up 2µM*, mIDH1 inhibitor 0%, IL2 activator -3 and gsp antagonist -4%.
Screening CCCn1ncc2c(Nc3ccc(C)c(C)c3)ncnc21 returned gsp agonist -9%[15.4 µM], BRCA1 expr up 8.9µM*, mIDH1 inhibitor 18%, IL2 activator 4 and gsp antagonist -2%.
COc1cc(Cl)ccc1OCc1cc(C(=O)N(C)CCc2cnn(C)c2)no1 was read as gsp agonist 5%, BRCA1 expr up 7.1µM*, mIDH1 inhibitor -7%, IL2 activator -2 and gsp antagonist inconclusive.
`CC(=O)Nc1ccc(N(C(=O)Cc2c[nH]c3ccccc23)C(C(=O)NC2CCCCC2)c2ccco2)cc1` (configuration not stated) gave gsp agonist inconclusive, BRCA1 expr up -54%, mIDH1 inhibitor -1%, IL2 activator 0 and gsp antagonist -14%.
For COCCCNC(=O)c1cc2c(=O)n3cccc(C)c3nc2n(C(C)C)c1=N the results were gsp agonist 22µM*, BRCA1 expr up 15%, mIDH1 inhibitor -4%, IL2 activator 1 and gsp antagonist 1%.

Assay outcomes as filed in PubChem.
